Results taken from the supplement of paper PMC12282887.
± gives the standard deviation of the averaged measurements.

Assays:
Experiment in all cases: promoter activity interaction Z-score (Lux/OD deviation from empty-vector control); higher = stronger promoter induction by the compound
[1] = test system: E. coli BW25113 acrABp lux reporter
Method in brief: (§1)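 In 384-well plates, 40 µl LB Lennox cultures of E. coli BW25113 with low-copy luxCDABE promoter reporters grew at 37°C. Optical density at 600 nm and light output were recorded every 30 min for 12 h, with windows of 0–8 h for wild type and 1–9 h for deletion strains, and wells under 10% of the median growth value were left out. Each value is a Z-transformed residual of growth-normalised luminescence fitted against a control.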

[2] = test system: E. coli BW25113 micFp lux reporter
Method in brief: as §1

[3] = test system: E. coli BW25113 ompFp lux reporter
Method in brief: as §1

[4] = test system: E. coli BW25113 robp lux reporter
Method in brief: as §1

[5] = test system: E. coli BW25113 soxSp lux reporter
Method in brief: as §1

[6] = test system: E. coli BW25113 tolCp lux reporter
Method in brief: as §1

[7] = 0.011 µg/ml, genetic background: wild type
[8] = 0.011 µg/ml, genetic background: ΔmarA
[9] = 0.011 µg/ml, genetic background: Δrob
[10] = 0.011 µg/ml, genetic background: ΔsoxS
[11] = 0.022 µg/ml, genetic background: wild type
[12] = 0.022 µg/ml, genetic background: ΔmarA
[13] = 0.022 µg/ml, genetic background: Δrob
[14] = 0.022 µg/ml, genetic background: ΔsoxS
[15] = 0.044 µg/ml, genetic background: wild type
[16] = 0.044 µg/ml, genetic background: ΔmarA
[17] = 0.044 µg/ml, genetic background: Δrob
[18] = 0.044 µg/ml, genetic background: ΔsoxS
[19] = 0.13 µg/ml, genetic background: wild type
[20] = 0.13 µg/ml, genetic background: ΔmarA
[21] = 0.13 µg/ml, genetic background: Δrob
[22] = 0.13 µg/ml, genetic background: ΔsoxS
[23] = 0.26 µg/ml, genetic background: wild type
[24] = 0.26 µg/ml, genetic background: ΔmarA
[25] = 0.26 µg/ml, genetic background: Δrob
[26] = 0.26 µg/ml, genetic background: ΔsoxS
[27] = 0.52 µg/ml, genetic background: wild type
[28] = 0.52 µg/ml, genetic background: ΔmarA
[29] = 0.52 µg/ml, genetic background: Δrob
[30] = 0.52 µg/ml, genetic background: ΔsoxS

Structure (SMILES): C[C@@H](O)[C@H]1C(=O)N2C(C(=O)O)=C(S[C@@H]3CN[C@H](C(=O)N(C)C)C3)[C@H](C)[C@H]12 [Meropenem]
- promoter activity interaction Z-score [1, 7]: -0.325 ± 0.13
- promoter activity interaction Z-score [1, 8]: -0.25 ± 1.2
- promoter activity interaction Z-score [1, 9]: -0.499 ± 0.11
- promoter activity interaction Z-score [1, 10]: -0.443 ± 0.38
- promoter activity interaction Z-score [1, 11]: -0.443 ± 0.2
- promoter activity interaction Z-score [1, 12]: 0.239 ± 0.72
- promoter activity interaction Z-score [1, 13]: -0.429 ± 0.27
- promoter activity interaction Z-score [1, 14]: -0.714 ± 0.56
- promoter activity interaction Z-score [1, 15]: -0.272 ± 0.31
- promoter activity interaction Z-score [1, 16]: -0.463 ± 0.48
- promoter activity interaction Z-score [1, 17]: -0.0657
- promoter activity interaction Z-score [1, 18]: -1.05 ± 0.84
- promoter activity interaction Z-score [2, 7]: -0.112 ± 0.01
- promoter activity interaction Z-score [2, 8]: 0.0252 ± 0.018
- promoter activity interaction Z-score [2, 9]: -0.116 ± 0.077
- promoter activity interaction Z-score [2, 10]: -0.229 ± 0.14
- promoter activity interaction Z-score [2, 11]: 0.415 ± 0.16
- promoter activity interaction Z-score [2, 12]: -0.0395 ± 0.041
- promoter activity interaction Z-score [2, 13]: 0.325 ± 0.09
- promoter activity interaction Z-score [2, 14]: 0.0746 ± 0.14
- promoter activity interaction Z-score [2, 15]: -0.67 ± 0.27
- promoter activity interaction Z-score [2, 16]: -0.111 ± 0.099
- promoter activity interaction Z-score [2, 17]: -0.153 ± 0.23
- promoter activity interaction Z-score [2, 18]: 0.149 ± 0.13
- promoter activity interaction Z-score [3, 7]: -0.54 ± 0.28
- promoter activity interaction Z-score [3, 8]: -0.583 ± 0.092
- promoter activity interaction Z-score [3, 9]: -0.754 ± 0.17
- promoter activity interaction Z-score [3, 10]: -0.418 ± 0.015
- promoter activity interaction Z-score [3, 11]: -0.588 ± 0.17
- promoter activity interaction Z-score [3, 12]: -0.0893 ± 0.4
- promoter activity interaction Z-score [3, 13]: -0.761 ± 1
- promoter activity interaction Z-score [3, 14]: 0.398 ± 0.68
- promoter activity interaction Z-score [3, 15]: -2.42 ± 0.71
- promoter activity interaction Z-score [3, 16]: -1.11 ± 1.2
- promoter activity interaction Z-score [3, 17]: -3.33
- promoter activity interaction Z-score [3, 18]: -0.548 ± 0.013
- promoter activity interaction Z-score [4, 7]: 0.101 ± 0.27
- promoter activity interaction Z-score [4, 8]: -0.585 ± 0.075
- promoter activity interaction Z-score [4, 9]: -0.128 ± 0.22
- promoter activity interaction Z-score [4, 10]: -0.321 ± 0.77
- promoter activity interaction Z-score [4, 11]: -0.965 ± 0.67
- promoter activity interaction Z-score [4, 12]: 0.101 ± 0.13
- promoter activity interaction Z-score [4, 13]: -0.78 ± 0.081
- promoter activity interaction Z-score [4, 14]: 0.872 ± 0.96
- promoter activity interaction Z-score [4, 15]: -1.9
- promoter activity interaction Z-score [4, 16]: -1.13 ± 0.46
- promoter activity interaction Z-score [4, 17]: -2.08 ± 0.078
- promoter activity interaction Z-score [4, 18]: -1.54 ± 0.12
- promoter activity interaction Z-score [5, 7]: -0.0716 ± 0.075
- promoter activity interaction Z-score [5, 8]: -0.0983 ± 0.033
- promoter activity interaction Z-score [5, 9]: -0.37 ± 0.018
- promoter activity interaction Z-score [5, 10]: 0.00722 ± 0.14
- promoter activity interaction Z-score [5, 11]: -0.334 ± 0.51
- promoter activity interaction Z-score [5, 12]: -0.124 ± 0.17
- promoter activity interaction Z-score [5, 13]: -0.218 ± 0.073
- promoter activity interaction Z-score [5, 14]: 0.588 ± 0.26
- promoter activity interaction Z-score [5, 16]: -1.21
- promoter activity interaction Z-score [5, 17]: -0.982 ± 0.23
- promoter activity interaction Z-score [5, 18]: 0.387 ± 0.062
- promoter activity interaction Z-score [6, 7]: -0.834 ± 0.2
- promoter activity interaction Z-score [6, 8]: -1.09 ± 0.39
- promoter activity interaction Z-score [6, 9]: -0.937 ± 0.21
- promoter activity interaction Z-score [6, 10]: -0.582 ± 0.57
- promoter activity interaction Z-score [6, 11]: -0.873 ± 0.14
- promoter activity interaction Z-score [6, 12]: -0.075 ± 1
- promoter activity interaction Z-score [6, 13]: -1.42 ± 0.33
- promoter activity interaction Z-score [6, 14]: -0.223 ± 0.39
- promoter activity interaction Z-score [6, 15]: -1.14
- promoter activity interaction Z-score [6, 16]: -0.703
- promoter activity interaction Z-score [6, 17]: -1.44 ± 0.34
- promoter activity interaction Z-score [6, 18]: 0.705

Structure (SMILES): CNC(C)C1CCC(N)C(OC2C(N)CC(N)C(OC3OCC(C)(O)C(NC)C3O)C2O)O1 (stereo unspecified) [Gentamicin]
- promoter activity interaction Z-score [1, 19]: -0.258 ± 0.098
- promoter activity interaction Z-score [1, 20]: 0.731 ± 0.32
- promoter activity interaction Z-score [1, 21]: 0.126 ± 0.055
- promoter activity interaction Z-score [1, 22]: 0.158 ± 0.14
- promoter activity interaction Z-score [1, 23]: -0.117 ± 0.18
- promoter activity interaction Z-score [1, 24]: 0.35 ± 0.15
- promoter activity interaction Z-score [1, 25]: 0.483 ± 0.18
- promoter activity interaction Z-score [1, 26]: 0.0843 ± 0.06
- promoter activity interaction Z-score [1, 27]: 0.311 ± 0.023
- promoter activity interaction Z-score [1, 28]: 0.396 ± 0.21
- promoter activity interaction Z-score [1, 29]: 0.801 ± 0.45
- promoter activity interaction Z-score [1, 30]: 0.744 ± 0.39
- promoter activity interaction Z-score [2, 19]: -0.256 ± 0.0079
- promoter activity interaction Z-score [2, 20]: -0.00364 ± 0.024
- promoter activity interaction Z-score [2, 21]: -0.0412 ± 0.1
- promoter activity interaction Z-score [2, 22]: 0.232 ± 0.23
- promoter activity interaction Z-score [2, 23]: -0.302 ± 0.26
- promoter activity interaction Z-score [2, 24]: 0.035 ± 0.072
- promoter activity interaction Z-score [2, 25]: 0.115 ± 0.15
- promoter activity interaction Z-score [2, 26]: 0.509 ± 0.23
- promoter activity interaction Z-score [2, 27]: -0.614 ± 0.016
- promoter activity interaction Z-score [2, 28]: 0.0535 ± 0.039
- promoter activity interaction Z-score [2, 29]: 0.114 ± 0.013
- promoter activity interaction Z-score [2, 30]: 0.235 ± 0.36
- promoter activity interaction Z-score [3, 19]: -0.504 ± 0.27
- promoter activity interaction Z-score [3, 20]: -0.192 ± 0.27
- promoter activity interaction Z-score [3, 21]: 0.285 ± 0.14
- promoter activity interaction Z-score [3, 22]: 0.28 ± 0.15
- promoter activity interaction Z-score [3, 23]: -1.09 ± 0.052
- promoter activity interaction Z-score [3, 24]: -0.0939 ± 0.49
